Hits are enriched below; roughly 2.3% of the tested compounds scored in any of these assays.
KLK7 zymogen act = proKLK7 zymogen activators, primary screen, biochemical, fluorescence intensity | AID 652039, 2013 | purified proKLK7, EDANS-DABCYL substrate fluorescence; 100% is mature enzyme control, 0% vehicle | Kallikrein-7 (Homo sapiens), P49862 | hit rate 0.9% among 370,000 | activation, % at 7 µM;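 active means activation above the mean of all tested compounds plus 3 SD, computed per campaign excluding outliers beyond control limits, cut at about 13% in these data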
Target sequence (P49862 whole entry, looked up): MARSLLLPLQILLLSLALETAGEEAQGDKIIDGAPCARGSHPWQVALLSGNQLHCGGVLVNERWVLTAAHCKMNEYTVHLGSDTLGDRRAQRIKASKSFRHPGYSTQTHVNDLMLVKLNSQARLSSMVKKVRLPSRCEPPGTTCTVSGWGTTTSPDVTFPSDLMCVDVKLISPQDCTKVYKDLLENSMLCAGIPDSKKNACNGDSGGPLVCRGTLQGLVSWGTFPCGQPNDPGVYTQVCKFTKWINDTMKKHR
ADAM10 inh = human ADAM10 inhibitors, primary screen, biochemical, QFRET, HTS; recombinant ADAM10, EDANS/DABCYL FRET peptide cleavage, 3 h; inhibition, % at 7 µM; hit rate 0.62% among 370,000; AID 720582, 2013;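 active means inhibition above a per-campaign cutoff equal to the mean of compounds falling between control-based bounds plus 3 SD, cut at about 20% in these data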
ADAM17 inh = ADAM17 inhibitors, primary screen, biochemical, QFRET; Disintegrin and metalloproteinase domain-containing protein 17 (Homo sapiens), P78536; AID 720648, 2013; inhibition, % at 6.95 µM; hit rate 0.83% among 370,000; recombinant ADAM17, EDANS/DABCYL FRET peptide cleavage;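 active means inhibition above the mean of compounds lying between control limits plus 3 SD, set per campaign, cut at about 8.5% in these data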
V-ATPase pH = regulators of yeast V-ATPase proton pumping, primary screen, pHLuorin cytosolic pH fluorescence | S. cerevisiae | response, % at 10 µM | hit rate 0.37% among 350,000 | AID 504577, 2011; in the data active means response mostly above about 7.3%, no sharp cut-off; inactive means mostly below about 5.4%; further: actives read high
KLK7 act conf = proKLK7 zymogen activators, confirmation, biochemical, fluorescence intensity, triplicate; hit rate 68% among 3,200; purified proKLK7, EDANS-DABCYL substrate fluorescence; scaled: vehicle 0, mature enzyme 100; shares compounds with KLK7 zymogen act; activation, % at 7 µM;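 active means activation, as change over the incubation, above the mean of all tested compounds plus 3 SD, cut at about 13% in these data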
EDANS-DABCYL int = EDANS-DABCYL substrate optical interference, artefact control for kallikrein-7 zymogen activator project, biochemical, fluorescence intensity, high throughput; no enzyme, 4 h; solvent 0%, active enzyme control 100%; activation, % at 7 µM; shares compounds with KLK7 zymogen act; hit rate 80% among 3,200;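 active means activation above the all-compound mean plus 3 SD, ignoring values outside control-based bounds, cut at about 4.8% in these data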;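 further: value is the 4 h activation minus the activation read at time zero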
EDANS interf = optically interferes with EDANS-DABCYL fluorescence, kallikrein-7 activator counter-screen; shares compounds with KLK7 zymogen act; EDANS-DABCYL peptide fluorescence interference, no enzyme; EC50, µM; hit rate 20% among 250; AID 720493;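 active means compounds that raise the fluorescence signal in this interference counterscreen, with EC50 at or below 10 µM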;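 further: intact quenched peptide substrate alone read at 355 nm excitation and 520 nm emission; signal is fluorescence gain from T0 to T4 after four hours at room temperature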
Of the large screens only hits and unclear results are named; the others gave an inactive call (follow-up assays come after a bar, where shown).

O=S(=O)(Nc1ccc(-c2nc3cccnc3s2)cc1)c1cccs1	none
COc1ccc2noc3c2c1C(=O)c1ccccc1-3	KLK7 zymogen act 24.9 | KLK7 act conf inactive | EDANS-DABCYL int inactive
Cc1ccc2nc3c(cc(C#N)c(=O)n3-c3nccs3)c(=O)n2c1	KLK7 zymogen act 25.2 | KLK7 act conf 61.3 | EDANS-DABCYL int 73.3
CCOC(=O)[C@]12CCCC=C1N(Cc1ccc(OC)cc1)C(=O)[C@@H]2CC(=O)NCCCCc1ccccc1	none (no result: V-ATPase pH)
O=C(O)CCC(=O)NN1C(=O)c2ccccc2NC1c1ccco1 (stereo unspecified)	KLK7 zymogen act 14.7 | KLK7 act conf 49.1 | EDANS-DABCYL int 15.6 | EDANS interf inactive
COc1ccccc1-c1cc(-c2ccccc2)nc(=O)[nH]1	KLK7 zymogen act 17.7 | KLK7 act conf inactive | EDANS-DABCYL int 14.3
COc1ccc(N2CCN(CCCNC(=O)Cn3c(=O)c4cccn4c4cccnc43)CC2)c(OC)c1	none (no result: KLK7 zymogen act, V-ATPase pH)
CN(C)c1ccc(C2C3C(=O)N(c4ccc(C(=O)O)cc4)C(=O)C3ON2c2ccccc2)cc1 (stereo unspecified)	KLK7 zymogen act 63 | KLK7 act conf inactive | EDANS-DABCYL int inactive
C=CCOc1ccc2c(OC)c3ccoc3nc2c1OC	KLK7 zymogen act 19 | KLK7 act conf inactive | EDANS-DABCYL int inactive
COc1ccc2c(c1)CN1CN(CC(C)C)S(=O)(=O)CC21 (stereo unspecified)	none (no result: V-ATPase pH)
C[C@H](CO)N1C[C@H](C)[C@@H](CN(C)C(=O)Nc2ccc(C(F)(F)F)cc2)Oc2c(NS(=O)(=O)c3ccc(F)cc3)cccc2C1=O	none
O=C1CCC(=O)N1c1nc2n(n1)C(c1ccccc1)C=C(c1ccc(Br)cc1)N2 (stereo unspecified)	KLK7 zymogen act 30 | KLK7 act conf 64 | EDANS-DABCYL int 47
S=C1NCCOc2ccccc21	none (no result: V-ATPase pH)
O=C(NC(CO)(CO)CO)c1coc(=O)c(Br)c1	KLK7 zymogen act 40.6 | KLK7 act conf 54.2 | EDANS-DABCYL int 53.6
Cc1cc(C)nc(Sc2nc(Nc3ccccc3)nc(Sc3nc(C)cc(C)n3)n2)n1	none
Cn1c(C(=O)NCc2ccccn2)cc2c(=O)n3ccccc3nc21	KLK7 zymogen act 52.5 | KLK7 act conf 66.3 | EDANS-DABCYL int 67.5
CC(=O)Oc1ccc2c(=O)c(-c3ccccc3)c(C)oc2c1	KLK7 zymogen act 121 | KLK7 act conf 446 | EDANS-DABCYL int 384
CC(Oc1ccc2cc(-c3ccccc3)c(=O)oc2c1)C(=O)NCC1CCC(C(=O)O)CC1 (stereo unspecified)	KLK7 zymogen act 64.5 | KLK7 act conf 65.2 | EDANS-DABCYL int 77.4
CCOc1ccc(-n2c(SCC(=O)NN=Cc3ccc(C(=O)O)cc3)nnc2-c2cccnc2)cc1	none (no result: V-ATPase pH)
C[C@H]1Cn2cnc(C(=O)N3CCN(c4ccccc4)CC3)c2C(=O)N1	none (no result: V-ATPase pH)
CCc1cc(=O)oc2cc(OC(=O)c3ccco3)ccc12	KLK7 zymogen act 353 | KLK7 act conf 788 | EDANS-DABCYL int 761
CC(C)CCNC(=O)C1CCCN(C(=O)c2ccc3c(c2)NC(=O)CS3)C1 (stereo unspecified)	none (no result: V-ATPase pH)
CC1CN(C2=Nc3cccc4cccc2c34)CC(C)O1 (stereo unspecified)	KLK7 zymogen act 44.0 | KLK7 act conf inactive | EDANS-DABCYL int 5.7
Cc1cc(Nc2cccc(F)c2)nc(-c2ccccc2O)n1	KLK7 zymogen act 196.5 | KLK7 act conf 12.7 | EDANS-DABCYL int inactive | EDANS interf inactive
CN1CCN(C(c2ccc(F)cc2)c2ccc3cccnc3c2O)CC1 (stereo unspecified)	none (no result: KLK7 zymogen act, ADAM10 inh, ADAM17 inh)
CCCCNC(=O)C[C@H]1C[C@@]2(C(=O)OC)C(=C[C@H](C(C)(C)C)O[C@@H]2C)N(CCc2ccc(OC)c(OC)c2)C1=O	none (no result: V-ATPase pH)
OC(c1ccccc1)(c1ccccc1)C1CCN(CCCOc2ccc(OC(F)(F)F)cc2)CC1	none (no result: V-ATPase pH)
CCCN(CCC)CCN1CCN(C(=O)[C@H](CCc2ccccc2)NC(=O)[C@H]2O[C@@H](n3cnc4c(N)ncnc43)[C@H](O)[C@@H]2O)CC1	none (no result: V-ATPase pH)
CCOC(=O)COc1ccc2c(c1)C(=O)CC1(CCN(C(C)=O)CC1)O2	KLK7 zymogen act 22.4 | KLK7 act conf 26.0 | EDANS-DABCYL int 43.2
Cn1c2nc(=O)[nH]c(=O)c-2cc2ccccc21	KLK7 zymogen act 70 | KLK7 act conf 67 | EDANS-DABCYL int 65
Cn1c(=O)c2cc(NC(=S)NCc3ccccc3F)ccc2n1Cc1ccc(F)cc1	none (no result: V-ATPase pH)
CC(=O)Oc1ccc2cc(-c3cccnc3)c(=O)oc2c1	KLK7 zymogen act 265.5 | KLK7 act conf 72.1 | EDANS-DABCYL int 71.9
CC1CCCN(C(=O)c2cc3c(=O)n4ccccc4nc3s2)C1 (stereo unspecified)	KLK7 zymogen act 26.2 | KLK7 act conf 30.4 | EDANS-DABCYL int 33.6
CCOP(=O)(OCC)c1nc(-c2ccccc2Cl)oc1N1CCOCC1	none
COc1ccc(CNCc2c(O)c(Cl)cc3c(C)c(C)c(=O)oc23)c(OC)c1	KLK7 zymogen act 31.9 | KLK7 act conf 74.3 | EDANS-DABCYL int 77.7
CC(C)C[C@H](NC1(C(=O)NC2CCCCC2)CCCCC1)C(=O)NCC(c1ccccc1)c1ccccc1	none (no result: KLK7 zymogen act, V-ATPase pH)
COCCNC(=O)C(c1ccc(C)o1)N(Cc1ccc(OC)cc1)C(=O)Cn1nnc2ccccc21 (stereo unspecified)	none
Cc1cc(C)cc(Oc2coc3cc(OC(=O)c4cccs4)ccc3c2=O)c1	KLK7 zymogen act 14 | KLK7 act conf 24 | EDANS-DABCYL int 17 | EDANS interf inactive
CC(=O)N1CCN(c2ccc(N3CCN(Cc4ccccc4)[C@H](C)C3)c(C)c2)[C@H](C)C1	none (no result: V-ATPase pH)
Cc1ncc(CO)c(/C=N/NC(=O)c2ccccc2Br)c1O	KLK7 zymogen act 28.0 | KLK7 act conf inactive | EDANS-DABCYL int inactive
O=C(NCC1COCCO1)C1CCN(S(=O)(=O)c2ccc(Br)s2)CC1 (stereo unspecified)	none (no result: V-ATPase pH)
Cc1ccc(S(=O)(=O)NN2C(=O)c3ccccc3NC2(C)C)cc1	KLK7 zymogen act 49 | KLK7 act conf 50 | EDANS-DABCYL int 43
CCCCn1c(N)c(N(CCOC)C(=O)COC(=O)c2ccccc2NCCO)c(=O)[nH]c1=O	KLK7 zymogen act 36 | KLK7 act conf 19 | EDANS-DABCYL int 22
CCOC(=O)N1CCN(C2=Nc3cccc4cccc2c34)CC1	KLK7 zymogen act 54.9 | KLK7 act conf 18.3 | EDANS-DABCYL int 28.2
COc1cccc(CNC(=O)[C@H]2CCCN2C(=O)[C@H]2CCCN2S(=O)(=O)c2cccc(C)c2)c1	none (no result: V-ATPase pH)
CS(=O)(=O)NN1C(=O)c2ccccc2NC12CCCC2	KLK7 zymogen act 72 | KLK7 act conf 38 | EDANS-DABCYL int 51
